Consider 20 molecules from PubChem BioAssay (Tox21).

A short description of assay [1]: qHTS assay to identify small molecule agonists of the RXR signaling pathway - cell viability counter screen (AID 1159529). For activity change, negative = cytotoxicity: series mostly up to about 77 µM. Note: nearly all actives have a fitted effect of over 50% in size. Note: potency is the fitted concentration of half-maximal effect. The method in brief:
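Luminescence from CellTiter-Glo (30 min, RT) measured viability in the same wells as the beta-lactamase reporter readout. Cells: GeneBLAzer RXR-alpha HEK 293T, 2% charcoal-stripped FBS. Compound exposure 16 hr, 37 C.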

Assay [2] in a line: qHTS assay to identify small molecule antagonists of the retinoid acid receptor (RAR) signaling pathway - cell viability counter screen (AID 1159551). Note: nearly all actives have a fitted effect of over 35% in size. Note: potency is the fitted concentration of half-maximal effect. In short, it runs like this:
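Following overnight attachment, C3RL4 reporter cells received DMSO-dissolved compounds and then retinol (1 uM final). Six hours later at 37 C, ATP content was measured by CellTiter-Glo luminescence.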

Assay [3] can be described thus: qHTS assay to identify small molecule antagonists of the estrogen related receptor (ERR) signaling pathway from Tox21 library - cell viability counter screen (AID 1224834). Note: nearly all actives have a fitted effect of over 30% in size. Note: potency is the fitted concentration of half-maximal effect. In short, it runs like this: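 Viability readout (CellTiter-Fluor fluorescence, 30 min at 37 C) multiplexed with the ERR assay; cells treated 17.5 h at 37 C with compounds delivered in DMSO.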

Assay [4] can be described thus: qHTS assay to identify small molecule agonists of the constitutive androstane receptor (CAR) signaling pathway - cell viability counter screen (AID 1224836). For viability change, negative = cytotoxic: series mostly up to about 92 µM. Note: nearly all actives have a fitted effect of over 45% in size. Note: potency is the fitted concentration of half-maximal effect. The method in brief: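 Viability read-out: CellTiter-Fluor fluorescence after 23 h compound exposure at 37 C/5% CO2 in double-stable HepG2-CYP2B6-hCAR cells, with PK11195 present at 0.75 uM final; compounds tested in 15-point titration.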

A short description of assay [5]: qHTS assay to identify small molecule antagonists of the constitutive androstane receptor (CAR) signaling pathway - cell viability counter screen (AID 1224837). For activity change, negative = cytotoxicity: series mostly up to about 92 µM. Note: nearly all actives have a fitted effect of over 45% in size. Note: potency is the fitted concentration of half-maximal effect. In short, it runs like this: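 Fluorescence from CellTiter-Fluor served as the viability signal. Human hepatoma HepG2 cells stably bearing hCAR and CYP2B6-2.2kb received compound plus CITCO (50 nM final) for 23 hr.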

A short description of assay [6]: qHTS assay to identify small molecule antagonists of the estrogen related receptor signaling pathway with the pleiotropic PPARgamma coactivator (PGC) from Tox21 10K library - cell viability counter screen (AID 1224840; active = well fitted cell-killing curve with a large enough effect in the repeat runs, not every such curve was filed as active; note: nearly all actives have a fitted effect of over 40% in size; note: potency is the fitted concentration of half-maximal effect). The method in brief: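 Compounds in DMSO, alongside positive and negative controls, were pinned onto PGC/ERR cells (2,000 per well). Exposure lasted 17.5 hours at 37 C, followed by a 30-minute CellTiter-Fluor incubation and fluorescence reading.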

The target in assay [7] is Luciferin 4-monooxygenase (Photinus pyralis) (UniProt P08659). The experiment in a line: qHTS assay to identify small molecule inhibitors of firefly luciferase (AID 1224835). Note: nearly all actives have a fitted effect of over 25% in size. Note: potency is the fitted concentration of half-maximal effect. In short, it runs like this:
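Inhibition of purified Photinus luciferase is measured by luminescence. Substrate levels (D-luciferin, ATP) sit at their KM values. Each compound is tested in a concentration series.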

In assay [8] the target is Nuclear receptor subfamily 1 group I member 3 (Homo sapiens) (UniProt Q14994). The experiment in a line: qHTS assay to identify small molecule antagonists of the constitutive androstane receptor (CAR) signaling pathway (AID 1224838).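 Note: HepG2 cells stably expressing hCAR with CYP2B6 luciferase reporter stimulated by CITCO; nearly all actives have a fitted effect of over 40% in size.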 Note: potency is the fitted concentration of half-maximal effect. In short, it runs like this:
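Quantitative HTS in double-stable HepG2-CYP2B6-hCAR cells. After 4 h plating, cells get compound (15 concentrations) and CITCO at 50 nM final, incubate 24 h at 37 C, then ONE-Glo luminescence is read.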

Assay [9] is described as follows: qHTS assay to identify small molecule antagonists of the estrogen related receptor signaling pathway with the pleiotropic PPARgamma coactivator (PGC) from Tox21 10K library (AID 1224841; call rule not given here; note: actives are mostly falling curves and most rising ones were filed inactive; nearly all actives have a fitted effect of over 50% in size; note: potency is the fitted concentration of half-maximal effect; for activity, negative = inhibition: series mostly up to about 92 µM). The method in brief:
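Compound exposure ran 18 hours at 37 C in PGC/ERR cells (2,000/well) that had first rested 6 hours in a 37 C/5% CO2 incubator. Luciferase activity was then detected with One-Glo after a 30-minute room-temperature step.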

Assay [10] has as its target Thyrotropin receptor (Homo sapiens) (UniProt P16473). The experiment in a line: qHTS assay to identify small molecule agonists of the thyroid stimulating hormone receptor (TSHR) signaling pathway (AID 1224843; calls by dose curve; note: nearly all actives have a fitted effect of over 45% in size; note: potency is the fitted concentration of half-maximal effect). In short, it runs like this: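 HEK293 cells stably bearing the thyrotropin receptor were plated at 800 cells/well and challenged with compound (30 min, RT). Accumulated cAMP was quantified via cAMP-d2 competing for cryptate-tagged antibody.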

Assay [11] in a line: qHTS assay to identify small molecule agonists of the estrogen related receptor signaling pathway with the pleiotropic PPARgamma coactivator (PGC) from Tox21 10K library (AID 1224842). Note: nearly all actives have a fitted effect of over 15% in size. The method in brief:
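Luminescence from One-Glo (30 min, room temperature) measured after PGC/ERR cells had 18 h at 37 C with pinned compound (23 nL in DMSO). Cells had been seeded at 2,000 per well and pre-incubated 6 h.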

A short description of assay [12]: qHTS assay to identify small molecule antagonists of the retinoic acid receptor (RAR) signaling pathway (AID 1159552; note: nearly all actives have a fitted effect of over 50% in size; note: potency is the fitted concentration of half-maximal effect). The method in brief:
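Luminescence from a RARE luciferase reporter in C3RL4 cells served as read-out. Cells received compounds together with 1 uM final retinol and incubated 6 hr at 37 C before detection reagent was added for 30 min at room temperature.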

Assay [13] can be described thus: qHTS assay to identify small molecule agonists of the retinoic acid receptor (RAR) signaling pathway (AID 1159553). Note: potency is the fitted concentration of half-maximal effect. In short, it runs like this: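 Cell line C3RL4, RARE luciferase reporter. Treatment: compounds in DMSO, 6 hr, 37 C, 5% CO2, after overnight plating. Detection: luminescence, 30 min RT after reagent.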
For assay [14], the target named is Nuclear receptor subfamily 1 group I member 3 (Homo sapiens) (UniProt Q14994). The experiment in a line: qHTS assay to identify small molecule agonists of the constitutive androstane receptor (CAR) signaling pathway (AID 1224839). Note: nearly all actives have a fitted effect of over 15% in size. Note: potency is the fitted concentration of half-maximal effect. The method in brief: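 Luminescence read-out (ONE-Glo, 30 min, room temperature) from double-stable HepG2-CYP2B6-hCAR cells exposed 24 h to 15-point compound series in presence of 0.75 uM PK11195 final.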
Nuclear receptor subfamily 1 group I member 3 (Homo sapiens), sequence (Q14994 whole entry, looked up): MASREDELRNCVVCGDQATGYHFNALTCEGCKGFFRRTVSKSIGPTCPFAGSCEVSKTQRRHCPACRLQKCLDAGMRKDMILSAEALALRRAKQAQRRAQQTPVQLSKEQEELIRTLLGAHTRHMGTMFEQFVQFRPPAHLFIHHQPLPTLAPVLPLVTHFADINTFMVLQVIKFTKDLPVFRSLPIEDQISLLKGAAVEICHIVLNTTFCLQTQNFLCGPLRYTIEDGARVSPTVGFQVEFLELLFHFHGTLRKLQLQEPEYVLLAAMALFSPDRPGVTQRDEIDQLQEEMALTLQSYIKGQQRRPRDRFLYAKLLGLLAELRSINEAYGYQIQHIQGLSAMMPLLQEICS

Where “and” joins values, the source holds several entries; their conditions need not be identical. Equal values may be shown once. Inconclusive results are not listed. A number with no mark means an inactive call. Calls of active or inactive are those of the source. Unless noted, calls come from the whole dose curve; as a rule, active = well fitted curve in the direction sought with a large enough effect in the repeat runs; inconclusive = weak or mixed curves; inactive = no such curve, though single readings can be large; an effect the other way counts as inactive or inconclusive.
% is set by controls: 0 for no effect and ±100 for the full control effect.

Thyrotropin receptor (Homo sapiens), sequence (P16473 whole entry, looked up): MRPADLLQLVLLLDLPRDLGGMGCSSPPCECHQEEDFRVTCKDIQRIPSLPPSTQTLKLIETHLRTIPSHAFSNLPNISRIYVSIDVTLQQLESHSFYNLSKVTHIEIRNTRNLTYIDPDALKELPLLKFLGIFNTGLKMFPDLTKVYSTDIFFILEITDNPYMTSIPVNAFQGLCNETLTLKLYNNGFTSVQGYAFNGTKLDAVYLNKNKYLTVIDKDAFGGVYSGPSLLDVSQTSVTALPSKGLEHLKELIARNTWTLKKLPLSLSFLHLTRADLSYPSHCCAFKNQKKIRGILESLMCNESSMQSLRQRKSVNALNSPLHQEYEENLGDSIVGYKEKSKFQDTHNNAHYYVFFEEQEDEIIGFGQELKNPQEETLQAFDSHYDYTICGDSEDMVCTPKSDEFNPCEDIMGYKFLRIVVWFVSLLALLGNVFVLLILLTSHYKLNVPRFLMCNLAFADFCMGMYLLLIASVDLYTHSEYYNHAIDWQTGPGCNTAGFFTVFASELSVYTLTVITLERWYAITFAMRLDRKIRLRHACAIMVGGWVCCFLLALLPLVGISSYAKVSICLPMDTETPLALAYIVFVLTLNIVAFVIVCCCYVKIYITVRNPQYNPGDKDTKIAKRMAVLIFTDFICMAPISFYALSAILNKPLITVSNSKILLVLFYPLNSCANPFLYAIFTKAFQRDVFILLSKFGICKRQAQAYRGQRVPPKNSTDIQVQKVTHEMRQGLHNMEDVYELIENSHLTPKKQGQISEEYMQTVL
Luciferin 4-monooxygenase (Photinus pyralis), sequence (P08659 whole entry, looked up): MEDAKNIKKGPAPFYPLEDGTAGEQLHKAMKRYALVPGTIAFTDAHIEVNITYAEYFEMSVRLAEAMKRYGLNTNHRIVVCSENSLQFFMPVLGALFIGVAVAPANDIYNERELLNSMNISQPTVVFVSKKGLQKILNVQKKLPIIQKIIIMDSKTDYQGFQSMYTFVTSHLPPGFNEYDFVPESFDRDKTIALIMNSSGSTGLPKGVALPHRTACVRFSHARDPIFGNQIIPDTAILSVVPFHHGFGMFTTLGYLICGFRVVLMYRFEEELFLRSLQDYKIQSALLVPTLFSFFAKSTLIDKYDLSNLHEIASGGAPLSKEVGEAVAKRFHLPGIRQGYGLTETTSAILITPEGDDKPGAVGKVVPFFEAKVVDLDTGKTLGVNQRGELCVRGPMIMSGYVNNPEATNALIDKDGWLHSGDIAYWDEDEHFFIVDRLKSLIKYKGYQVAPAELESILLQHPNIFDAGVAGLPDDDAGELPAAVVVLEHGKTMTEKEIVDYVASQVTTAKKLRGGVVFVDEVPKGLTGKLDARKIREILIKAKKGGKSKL

`CC(=O)[O-].CC(=O)[O-].CC(=O)[O-].[Sb+3]`: the figures for the activity change, negative = cytotoxicity in [1], in assay [2] and in [5] were 2.3% [at 2.72 µM], 3.99% [at 3.27 µM] and -10.2% [at 3.26 µM], respectively. Moreover, the figures for the viability change, negative = cytotoxic in [3], in assay [4] and in [6] were 0.176% [at 3.27 µM], -15.6% [at 3.27 µM] and 3.7% [at 3.27 µM], respectively.

As to `CO/N=C(/C1=NOCCO1)c1ccccc1Oc1ncnc(Oc2ccccc2Cl)c1F`, the Potency entry in assay [1], in assay [2], in assay [7] and in assay [8] was “inactive” in each case. In addition, in assay [3], the Potency is 27300 nM (active).

For `CC(=O)[O-].CC(=O)[O-].[Co+2]`, the Potency entry in assay [1], in assay [2], in [3], in assay [4], in [5] and in assay [6] was “inactive” each time.

`CCN(CC)CCN1C(=O)CN=C(c2ccccc2F)c2cc(Cl)ccc21`: the Potency entry in [1], in assay [2], in assay [3], in [7], in [4] and in assay [5] was “inactive” in each case. In addition, the Potency result in assay [6], in [9] and in [10] was “inactive” throughout.

On to `CC(C)=CC1C(C(=O)OC(C#N)c2cccc(Oc3ccccc3)c2)C1(C)C` (centres undefined), for which the Potency entry in assay [1], in [2], in [3], in assay [7], in assay [4] and in [5] was “inactive” in each case. In addition, the Potency entry in [6], in assay [9] and in assay [11] was “inactive” throughout.

Consider `CC(C)Br`, for which the Potency result in assay [1], in [12], in assay [13], in [3], in [7] and in assay [4] was “inactive” each time. For the same molecule, the Potency result in [5], in assay [8], in [14], in assay [6] and in assay [10] was “inactive” each time.

Regarding `Cc1nn(-c2cc(NS(C)(=O)=O)c(Cl)cc2Cl)c(=O)n1C(F)F`, the Potency result in assay [1], in assay [2], in assay [3], in [7], in assay [4] and in assay [5] was “inactive” in each case. The Potency entry in [6], in [9] and in assay [10] was “inactive” in each case.

Consider `CCCC[N+]1(C)CCCC1` (tested in a mixture with another compound), for which the Potency entry in [1], in assay [2], in [3], in assay [7], in [4] and in assay [5] was “inactive” throughout. Besides, the Potency result in [6] is “inactive”.

With `O=C(O)[C@H](O)[C@@H](O)C(=O)O`, the Potency result in assay [1], in assay [2], in assay [3], in assay [7] and in assay [6] was “inactive” throughout.

As for `CC(C)N(C(=O)CCl)c1ccccc1`, the Potency is 24500 nM (active) in assay [1]; 27.3 µM (active) and 30.6 µM (active) in assay [12]; 21700 nM (active) in assay [3]; 68.6 µM (active) and 61.1 µM (active) in [4]; 54.5 µM (active) and 48.6 µM (active) in assay [5]; 54.5 µM (active) and 38.6 µM (active) in assay [8]. Moreover, the Potency in assay [6] is 30600 nM (active); in [9] it was 9.69 µM (active) and 6.11 µM (active). For the same molecule, the Potency entry in assay [7], in assay [14], in assay [11] and in [10] was “inactive” in each case.

In the case of `CCOP(=O)(OCC)Oc1cc(C)nc(C(C)C)n1`, the Potency result in [1], in assay [2], in assay [3], in [7], in assay [4] and in [5] was “inactive” each time. For the same molecule, the Potency result in assay [6], in [9], in assay [11] and in [10] was “inactive” each time.

Take `C1=CCC=C1`: the Potency entry in [1], in [2], in [3], in assay [4], in assay [5] and in assay [6] was “inactive” throughout.

With `COP(=S)(OC)Oc1ccc([N+](=O)[O-])c(C)c1`, the Potency result in [1], in assay [2], in assay [4], in assay [5], in assay [8] and in [10] was “inactive” throughout.

As to `CN(C)c1ccc(N)cc1`, the Potency is 42600 nM (active) in [1]; 596 nM (active) in assay [13]; 23700 nM (active) in assay [3]; 1740 nM (active) in assay [7]; 59.6 µM (active) in assay [4]; 53200 nM (active) in assay [5]. The Potency in assay [14] was 9450 nM (active); in assay [6], 26600 nM (active). Besides, the Potency entry in [12] and in assay [8] was “inactive” each time.

As to `CCC[CH2][Sn]([CH2]CCC)([CH2]CCC)[O][Sn]([CH2]CCC)([CH2]CCC)[CH2]CCC`, the Potency was 479 nM (active) in assay [1]; 1500 nM (active) in assay [2]; 1060 nM (active) in [3]; 0.752 µM (active) in assay [4]; 947 nM (active) in assay [5]; 533 nM (active) in assay [6]. In assay [9], the activity, negative = inhibition was 332% [at 8.39 µM].

For `[C-]1=CC=CC1.[Cl][Zr+2][Cl].c1cc[cH-]c1`, the Potency result in assay [1], in [2], in [3], in assay [4], in assay [5] and in [6] was “inactive” each time.

In the case of `CC(=O)[O][Sn]([c]1ccccc1)([c]1ccccc1)[c]1ccccc1`, the Potency is 138 nM (active) in [1]; 7700 nM (active) in assay [2]; 217 nM (active) in [3]; 2240 nM (active) in [7]; 154 nM (active) in [5]; 54.5 nM (active) in assay [8]. In addition, the Potency in assay [6] was 172 nM (active); in assay [9], 545 nM (active). For the same molecule, the Potency result in assay [14] was “inactive”.

Regarding `CC[C@]1(O)CC[C@H]2[C@@H]3CCC4=CCCC[C@@H]4[C@H]3CC[C@@]21C`, the Potency result in assay [1], in [2], in [7], in assay [4], in assay [5] and in assay [14] was “inactive” in each case. Besides, the Potency result in assay [6] was “inactive”. Also, the Potency was 33500 nM (active) in assay [8] and 15000 nM (active) in assay [10].

With `[O-][Cl+3]([O-])([O-])O`, the Potency entry in assay [1], in assay [2], in assay [3], in assay [7], in assay [4] and in assay [5] was “inactive” throughout. For the same molecule, the Potency entry in assay [6] was “inactive”.

On to `CNC(=O)O/N=C(\C)C(C)S(C)(=O)=O` (centres undefined), for which the Potency entry in [1], in assay [2], in assay [3], in assay [7], in assay [4] and in assay [5] was “inactive” in each case. Also, the Potency result in assay [6], in assay [9], in assay [11] and in assay [10] was “inactive” in each case.
